Measured values: the supplement of paper PMC6555819

How the values were obtained:
Assay in all cases: PBM binding z-score (relative to random genomic background probes); higher = stronger binding; sequences stand for … in GC…GCGATTGACAGCGTAGAATGAAGG
[1] = tested on: FXR:RXRa (NR concentration 270 nM, RXRa partner concentration 90 nM)
Outline: (§1)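 Custom Agilent 4×180K protein-binding microarrays carried double-stranded probes. Their 34-nt variable regions held direct-repeat seeds, single-nucleotide variants, half-site ablations and random human genomic background sequences. Arrays were incubated 1 h with ligand-free nuclear receptor dimers in PBS pH 7.4, 2% milk, 0.02% Triton X-100, 1 mM DTT, 0.2 mg/mL BSA and 0.4 mg/ml salmon testes DNA. Antibodies against each partner (one per run) detected binding, and scanned fluorescence was regression-normalized. Binding z-scores use random background probes as reference.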

[2] = tested on: LXRa:RXRa (NR concentration 270 nM, RXRa partner concentration 90 nM)
Outline: as §1

[3] = tested on: LXRa homodimer (NR concentration 270 nM)
Outline: as §1

[4] = tested on: LXRb:RXRa (NR concentration 270 nM, RXRa partner concentration 90 nM)
Outline: as §1

[5] = tested on: LXRb homodimer (NR concentration 270 nM)
Outline: as §1

[6] = tested on: PPARa:RXRa (NR concentration 270 nM, RXRa partner concentration 90 nM)
Outline: as §1

[7] = tested on: PPARg:RXRa (NR concentration 180 nM, RXRa partner concentration 90 nM)
Outline: as §1

[8] = tested on: PPARg:RXRa 270nM:90nM, anti-RXR (NR concentration 270 nM, RXRa partner concentration 90 nM)
Outline: as §1

[9] = tested on: PPARg:RXRa 30nM:10nM, anti-RXR (NR concentration 30 nM, RXRa partner concentration 10 nM)
Outline: as §1

[10] = tested on: PPARg:RXRa 90nM:30nM, anti-RXR (NR concentration 90 nM, RXRa partner concentration 30 nM)
Outline: as §1

Row | Sequence | PBM binding z-score [1] | PBM binding z-score [2] | PBM binding z-score [3] | PBM binding z-score [4] | PBM binding z-score [5] | PBM binding z-score [6] | PBM binding z-score [7] | PBM binding z-score [8] | PBM binding z-score [9] | PBM binding z-score [10]
1 | GCTGCTGGGTCAACTGATGGTCAGCTAAAGCTCG | 3.55 | 2.07 | -0.346 | 1.83 | -0.326 | 3.89 | 2.34 | 2.93 | 0.519 | 1.99
2 | TCACCAAGGTGAGCTGAGGTCGTTGATCCAACTC | 1.24 | 0.999 | -0.747 | 0.743 | -1.63 | 1.6 | 0.00194 | 1.01 | 0.915 | 0.958
3 | ACTAGCAGGCAAAGTTTGGGTCACTCAAACAAAG | 0.0773 | 0.185 | -0.475 | 0.807 | -0.762 | 1.33 | -0.0441 | 0.288 | -0.32 | 0.224
4 | GCTGCTAGCTCAACTGATGGTCAGCTAAAGCTCG | -0.673 | -0.959 | -0.842 | -1.01 | -1.05 | -1.23 | -0.747 | -1.13 | -1.24 | -1.15
5 | ACTAGCAGGCCAAGTTCGGGTCACTCAAACAAAG | 1.11 | 1.28 | 0.378 | 1.79 | -0.339 | 2.45 | 0.431 | 0.794 | -0.79 | 0.197
6 | TCTCGGAGGACAGGAAGGTCAGAGCTTTCCAGAG | 0.736 | 1.07 | 0.00105 | 0.899 | -0.565 | 1.87 | -0.0448 | 1.49 | 2.39 | 1.78
7 | TCAAGTAGGTTAGTCGGGGCATTCAGCCAACATA | 0.926 | 0.645 | 0.0892 | 1.03 | 0.134 | 1.68 | 1.07 | 2.48 | 3.63 | 3.14
8 | CCAGACAGGTGAGAAGATAACTCAGCCTCGATTA | 0.0426 | 0.15 | -0.0638 | -0.14 | -0.471 | -0.179 | 0.576 | -0.087 | -0.116 | 0.155
9 | GCACGGAGGACAAGGTCAGAGCTTTGTCCGTAGA | 1.87 | 1.26 | -0.362 | 1.23 | -0.916 | 2.15 | 0.53 | 1.2 | -0.394 | 0.459
10 | ATCGAAAGGTCGAAGCTGAGTATACCCACCCGAA | 4.55 | 3.6 | 0.403 | 2.6 | 0.738 | 4.28 | 2.17 | 2.92 | 0.67 | 1.94
11 | CCTCGGAGGACAACAGGAGGTCCGAGCTGCCAGA | -0.13 | -0.509 | -0.575 | -1.1 | -0.867 | -0.795 | -0.182 | -0.921 | -0.862 | -0.99
12 | TCATATAGGTACACAGGTGAAAGTCCGTAAGTTA | 0.94 | 1.1 | 0.566 | 1.09 | 0.0342 | 1.94 | 2.32 | 3.69 | 4.18 | 4.15
